# In PubChem BioAssay (NCI):
# The panel holds about 83,000 compounds, 20% with a hit somewhere; the sample as a whole holds those more often.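 How to read the values: 0–100, growth inhibition (40 = 60% inhibited); 0, no net growth; -100 to 0, cell death (-40 = 40% of starting cells died; -100 = all dead).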 Values without a mark were called inactive. Active and inactive are the calls of the source. How the source made its calls: active means growth percent below 10; inactive means the rest.
# What was measured:
# Experiment in all cases: NCI-60 one-dose screen, 48 h (100 = growth as untreated, 0 = no growth, -100 = all killed)
# Details in all cases: 10 µM unless noted
# DU-145 prostate = system: DU-145 prostate
# K-562 leukemia = system: K-562 leukemia
# MALME-3M melanoma = system: MALME-3M melanoma
# MDA-MB-231 breast = system: MDA-MB-231 breast
# RXF 393 renal = system: RXF 393 renal
# SF-268 CNS = system: SF-268 CNS
# SF-295 CNS = system: SF-295 CNS
# SF-539 CNS = system: SF-539 CNS
# UACC-257 melanoma = system: UACC-257 melanoma
# M14 melanoma = system: M14 melanoma
Compound,growth (DU-145 prostate),growth (K-562 leukemia),growth (MALME-3M melanoma),growth (MDA-MB-231 breast),growth (RXF 393 renal),growth (SF-268 CNS),growth (SF-295 CNS),growth (SF-539 CNS),growth (UACC-257 melanoma),growth (M14 melanoma)
N#Cc1c(NC(=O)c2ccco2)[n+]([O-])c2ccccc2[n+]1[O-],95.5%,84.9%,112%,96.1%,95.5%,110%,107%,84.4%,102%,104%
Cc1ccc2nc(-c3ccc(N(C)C)c(Br)c3)cn2c1,93.7%,29%,116%,92.9%,62.8%,78.2%,90.5%,65.9%,90.7%,78.6%
COc1ccc2c(c1)[n+](=O)c(C(=O)/C=C/c1cc(OC)c(OC)c(OC)c1)c(C)n2[O-],47.6%,35.4%,91.8%,67.9%,48.6%,56.3%,87.5%,81.9%,80.5%,80.1%
O=C(CNC(=O)c1cccc2ccccc12)Nc1ccccc1Oc1ccc(O)cc1,19.5% [5 µM],9.54% [5 µM] (active),57.9% [5 µM],47.7% [5 µM],-2.89% [5 µM] (active),51.7% [5 µM],6.5% [5 µM] (active),-11% [5 µM] (active),76.7% [5 µM],9.58% [5 µM] (active)
Cc1ccc2nc3c(n2c1)C(=O)C(=O)c1ccccc1-3,-89.5% (active),-48.3% (active),-85.2% (active),-48.8% (active),-91.3% (active),-78.2% (active),-71.1% (active),-90.1% (active),-90.3% (active),-81.3% (active)
N#Cc1c(-c2ccccc2)cc(-c2ccccc2)n(CCCCCCC(=O)O)c1=O,116%,94.3%,94.5%,94.8%,92.7%,97.8%,94.1%,97.4%,109%,101%
CC(=O)N1N=C(c2ccc(Nc3ccnc4cc(Cl)ccc34)cc2)CC1c1ccc(Cl)cc1 (stereo not given),67.3%,19.1%,26.8%,72.7%,42.3%,53.3%,15.4%,86.4%,61.7%,47.6%
N/C(=N\C(N)=N\c1nc2ccccc2s1)c1ccnc(Cl)c1,26.9%,8.95% (active),64.9%,49.7%,-6.26% (active),61.5%,17.6%,7.12% (active),74.4%,27.9%
CCc1nn2c(-c3ccc(Cl)cc3C)c(-c3cc(OC)c(OC)c(OC)c3)nc2s1,91.7%,78.4%,68%,73.8%,85.2%,93.4%,95.3%,92.6%,103%,76.7%
COc1ccc2c(c1)[n+](=O)c(/C=C/C(=O)c1cc(OC)c(OC)c(OC)c1)c(C)n2[O-],17.5%,2.27% (active),86%,84.1%,38.5%,69.4%,46.4%,70.2%,63.6%,63.6%
C=C1CCC2C3(C)COC(c4ccccc4)OC3CCC2(C)C1C/C=C1/C(=O)OCC1OC(C)=O (stereo not given),108%,74.2%,105%,94.9%,41%,102%,100%,105%,91.3%,89.4%
CN1CCC[C@@H]1CCO[C@](C)(c1ccccc1)c1ccc(Cl)cc1,91.5%,30.4%,71.8%,88.7%,38.7%,81.8%,63.2%,76.2%,23.4%,15.6%
